In PubChem BioAssay AID1159580 (chemical genetic matrix, 2015):
About 2,000 (36%) of roughly 5,500 compounds were called active. Inconclusive results (about 18%) are left out. No stated cut-off is given here; in the data, active means normalized growth mostly below about 0.91 (no sharp cut-off); inconclusive means no clear call, values can overlap the other calls; inactive means mostly above about 0.92. The list shows a part of the results.

Experiment: chemical genetic growth profiling, strain panel (AID 1159580);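 further: tested at 20 µM; growth read once vehicle control cultures reached saturation at 30 °C; 1 = growth at the plate median or of vehicle wells; lower values mean less growth of the strain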
Settings: growth OD

Measured: normalized growth

CC(C)=CCC[C@](C)(O)C1CC=C(C)CC1 (some centres not stated)
inactive: S. cerevisiae deletion strains, locus YJR043C, strain POL32, hits give low values 1.01 | S. cerevisiae deletion strains, locus YJR066W, strain TOR1, hits give low values 0.953 | S. cerevisiae deletion strains, locus YKL009W, strain mrt4, hits give low values 0.962 | S. cerevisiae deletion strains, locus YKL068W, hits give low values 1.01 | S. cerevisiae deletion strains, locus YKL085W, strain MDH1 (second series), hits give low values 0.991 | S. cerevisiae deletion strains, locus YKL085W, strain MDH1, hits give low values 0.991 | S. cerevisiae deletion strains, locus YKL160W, strain elf1, hits give low values 1 | S. cerevisiae deletion strains, locus YKR001C, strain vps1, hits give low values 0.902 | S. cerevisiae deletion strains, locus YKR026C, strain gcn3, hits give low values 0.976 | S. cerevisiae deletion strains, locus YKR091W, strain srl3, hits give low values 0.98 | S. cerevisiae deletion strains, locus YLL001W, strain dnm1, hits give low values 0.992 | S. cerevisiae deletion strains, locus YLL026W, hits give low values 0.992 | S. cerevisiae deletion strains, locus YLL041C, strain sdh2, hits give low values 0.997 | S. cerevisiae deletion strains, locus YLR027C, strain aat2, hits give low values 0.969 | S. cerevisiae deletion strains, locus YLR039C, strain RIC1, hits give low values 0.964 | S. cerevisiae deletion strains, locus YLR058C, strain SHM2, hits give low values 1.03 | S. cerevisiae deletion strains, locus YLR102C, strain apc9, hits give low values 0.986 | S. cerevisiae deletion strains, locus YLR113W, strain HOG1, hits give low values 1.02 | S. cerevisiae deletion strains, locus YLR221C, strain rsa3, hits give low values 0.982 | S. cerevisiae deletion strains, locus YLR258W, strain gsy2, hits give low values 0.978 | S. cerevisiae deletion strains, locus YLR262C, strain YPT6 (second series), hits give low values 0.998 | S. cerevisiae deletion strains, locus YLR262C, strain YPT6, hits give low values 0.966 | S. cerevisiae deletion strains, locus YLR268W, strain sec22, hits give low values 0.991 | S. cerevisiae deletion strains, locus YLR320W, strain mms22, hits give low values 0.984 | S. cerevisiae deletion strains, locus YLR330W, strain CHS5, hits give low values 1.02 | S. cerevisiae deletion strains, locus YLR342W, strain FKS1 (second series), hits give low values 0.995 | S. cerevisiae deletion strains, locus YLR342W, strain FKS1, hits give low values 0.98 | S. cerevisiae deletion strains, locus YLR357W, strain rsc2, hits give low values 0.944 | S. cerevisiae deletion strains, locus YLR370C, strain arc18, hits give low values 0.96 | S. cerevisiae deletion strains, locus YLR371W, strain rom2, hits give low values 1 | S. cerevisiae deletion strains, locus YLR384C, strain iki3, hits give low values 0.971 | S. cerevisiae deletion strains, locus YLR418C, strain cdc73, hits give low values 0.982 | S. cerevisiae deletion strains, locus YML016C, strain PPZ1, hits give low values 1.01 | S. cerevisiae deletion strains, locus YML032C, strain rad52, hits give low values 0.992 | S. cerevisiae deletion strains, locus YML120C, strain ndi1, hits give low values 0.988 | S. cerevisiae deletion strains, locus YML124C, strain tub3, hits give low values 1 | S. cerevisiae deletion strains, locus YMR058W, strain fet3, hits give low values 0.97 | S. cerevisiae deletion strains, locus YMR078C, strain ctf18, hits give low values 0.976 | S. cerevisiae deletion strains, locus YMR125W, strain sto1, hits give low values 0.967 | S. cerevisiae deletion strains, locus YMR129W, hits give low values 0.992 | S. cerevisiae deletion strains, locus YMR205C, strain PFK2, hits give low values 0.983 | S. cerevisiae deletion strains, locus YMR223W, strain ubp8, hits give low values 0.991 | S. cerevisiae deletion strains, locus YMR231W, strain pep5, hits give low values 0.965 | S. cerevisiae deletion strains, locus YMR307W, strain GAS1, hits give low values 1.13 | S. cerevisiae deletion strains, locus YNL067W, strain RPL9B, hits give low values 1.01 | S. cerevisiae deletion strains, locus YNL071W, strain lat1, hits give low values 0.98 | S. cerevisiae deletion strains, locus YNL153C, strain GIM3, hits give low values 1.01 | S. cerevisiae deletion strains, locus YNL183C, strain NPR1, hits give low values 0.954 | S. cerevisiae deletion strains, locus YNL209W, strain ssb2, hits give low values 0.98 | S. cerevisiae deletion strains, locus YNL233W, strain BNI4, hits give low values 1.04 | S. cerevisiae deletion strains, locus YNL248C, strain rpa49, hits give low values 0.978 | S. cerevisiae deletion strains, locus YNL250W, strain rad50, hits give low values 1 | S. cerevisiae deletion strains, locus YNL271C, strain bni1, hits give low values 0.988 | S. cerevisiae deletion strains, locus YNL298W, strain CLA4, hits give low values 1.01 | S. cerevisiae deletion strains, locus YNL307C, strain MCK1, hits give low values 0.983 | S. cerevisiae deletion strains, locus YNL322C, strain KRE1 (second series), hits give low values 0.982 | S. cerevisiae deletion strains, locus YNR049C, strain mso1, hits give low values 0.979 | S. cerevisiae deletion strains, locus YNR052C, strain pop2, hits give low values 0.994 | S. cerevisiae deletion strains, locus YOL012C, strain htz1 1.39 | S. cerevisiae deletion strains, locus YOL147C, strain pex11, hits give low values 0.981 | S. cerevisiae deletion strains, locus YOR001W, strain rrp6, hits give low values 0.975 | S. cerevisiae deletion strains, locus YOR061W, strain CKA2, hits give low values 1.03 | S. cerevisiae deletion strains, locus YOR069W, strain VPS5, hits give low values 1.02 | S. cerevisiae deletion strains, locus YOR070C, strain gyp1, hits give low values 1.02 | S. cerevisiae deletion strains, locus YOR080W, strain dia2, hits give low values 0.979 | S. cerevisiae deletion strains, locus YOR083W, strain WHI5, hits give low values 0.987 | S. cerevisiae deletion strains, locus YOR106W, strain vam3, hits give low values 0.947 | S. cerevisiae deletion strains, locus YOR136W, strain idh2, hits give low values 0.992 | S. cerevisiae deletion strains, locus YOR144C, strain elg1, hits give low values 0.989 | S. cerevisiae deletion strains, locus YOR184W, strain ser1, hits give low values 0.994 | S. cerevisiae deletion strains, locus YOR231W, strain MKK1, hits give low values 0.993 | S. cerevisiae deletion strains, locus YOR265W, strain rbl2, hits give low values 0.98 | S. cerevisiae deletion strains, locus YOR270C, strain vph1, hits give low values 0.932 | S. cerevisiae deletion strains, locus YOR290C, strain snf2, hits give low values 0.969 | S. cerevisiae deletion strains, locus YOR316C, strain cot1, hits give low values 0.986 | S. cerevisiae deletion strains, locus YPL051W, strain arl3, hits give low values 0.981 | S. cerevisiae deletion strains, locus YPL055C, strain LGE1, hits give low values 1.04 | S. cerevisiae deletion strains, locus YPL078C, strain atp4, hits give low values 0.988 | S. cerevisiae deletion strains, locus YPL106C, strain sse1, hits give low values 0.981 | S. cerevisiae deletion strains, locus YPL240C, strain hsp82, hits give low values 0.977 | S. cerevisiae deletion strains, locus YPL256C, strain CLN2, hits give low values 0.99 | S. cerevisiae deletion strains, locus YPR119W, strain clb2, hits give low values 1.01 | S. cerevisiae deletion strains, locus YPR141C, strain kar3, hits give low values 1 | S. cerevisiae deletion strains, locus YPR163C, strain tif3, hits give low values 0.973 | S. cerevisiae deletion strains, locus YPR167C, strain met16, hits give low values 1.02 | S. cerevisiae deletion strains, strain wtn01, hits give low values 0.974 | S. cerevisiae strains, strain wild type, hits give low values 1.02
